Out of some 69,000 compounds screened, about 8,600 (12%) showed an effect of 50% or more. Many of the other results were omitted from the sample, so strong results are more common in it than they were.
Tested on: Plasmodium berghei
Assay: Screen against P. berghei liver stage (PbLuc), transformed with Luciferase, at 10uM
Format: functional, HepG2
Conditions: tested at 10 uM

With CNc1nccnc1C1CN(C(=O)c2cc[nH]n2)CCO1 (centres undefined) as the molecule, how does the INHIBITION read?
The INHIBITION was -22.5%.

How did the INHIBITION turn out when CC(C)CCN1C[C@@H]2C[C@H](C(=O)NCc3ccccc3)[C@H](C1)O2 was run?
The INHIBITION was 11.6%.

For CCN1CCN(C2CCN(C(C(N)=O)c3ccccc3)CC2)C1=O (centres undefined), which INHIBITION is on record?
Its INHIBITION is 61.1%.

For CNC(=O)[C@@H]1CC[C@@H]2[C@@H](CCN2C(=O)N(C)C)O1, which INHIBITION is on record?
Its INHIBITION is 58.5%.

O=C(O)CCN(Cc1ccc(F)c(F)c1)C(=O)C1CC1 was tested. Which INHIBITION did it give?
Its INHIBITION is 40.1%.

How did the INHIBITION turn out when COc1cc(C)c(C)cc1S(=O)(=O)N(C)CC(=O)Nc1ccon1 was run?
The INHIBITION was 27.4%.

With CNc1cc2c(nn1)CCN(C(=O)c1cc(C)n(C3CC3)c1C)C2 as the molecule, how does the INHIBITION read?
The INHIBITION was 79.1%.

With COC(=O)CN1CCC(C(=O)c2cc(F)ccc2F)CC1 as the molecule, how does the INHIBITION read?
Its INHIBITION is 15.3%.

How did the INHIBITION turn out when CC(C)NC(=O)N1CCN(S(C)(=O)=O)CC2(CNC(=O)C2)C1 (centres undefined) was run?
The INHIBITION was -3.52%.

Which INHIBITION does the source give for Cc1cc(CN2C[C@@H]3COC[C@]3(CN(C)C)C2)no1 here?
The INHIBITION was 18.8%.

For Cc1cc(N2CCC(Cc3cccnc3)CC2)ncn1, which INHIBITION is on record?
The INHIBITION was 39.7%.

How did the INHIBITION turn out when CCOC(C)c1nc(CNc2cccc(Cl)c2OC)cs1 (centres undefined) was run?
Its INHIBITION is -3.08%.

Which INHIBITION does the source give for Cc1nc(NC(=O)NCc2nc3cccc(C)c3n2C)oc1C here?
Its INHIBITION is 38.6%.

For COc1ccccc1CNc1cnn(CC(F)F)c1, which INHIBITION is on record?
The INHIBITION was 14.5%.

With Cc1nc(CN2CCCN(Cc3nc4ccccc4o3)CC2)no1 as the molecule, how does the INHIBITION read?
Its INHIBITION is -24.7%.

With CN(C)C(=O)CO[C@@H]1CC[C@H]2[C@H]1OCCN2c1ncccn1 as the molecule, how does the INHIBITION read?
Its INHIBITION is 20.1%.

CCc1nc(CN2CCCC(NCc3cnc(C)s3)C2)no1 (centres undefined) was tested. Which INHIBITION did it give?
Its INHIBITION is 15.3%.

CC(NCc1cccc2c1OCCO2)c1cc2c(cc1Br)OCCO2 (centres undefined) was tested. Which INHIBITION did it give?
The INHIBITION was 4.15%.

O=C(NCC(O)c1cccc(F)c1)c1cccnc1O (centres undefined) was tested. Which INHIBITION did it give?
Its INHIBITION is 50.1%.

For COCC(=O)NC1CCN(c2cccc(OC(F)(F)F)c2)C1=O (centres undefined), which INHIBITION is on record?
Its INHIBITION is 42.3%.

CC(C)(C)NC(=O)CCn1ncc2c(Cl)cccc21 was tested. Which INHIBITION did it give?
Its INHIBITION is 47.4%.

O=C(c1cccc(NCCOc2ccc(F)cc2)c1)N1CCOCC1 was tested. Which INHIBITION did it give?
Its INHIBITION is 10.6%.

CCSc1nc2ccccc2c(=O)n1OCC(=O)OC was tested. Which INHIBITION did it give?
Its INHIBITION is 60.8%.

Which INHIBITION does the source give for Cc1ccc(S(=O)(=O)N2CCC3(CC(C(=O)NC4CCC4)=NO3)C2)cc1 (centres undefined) here?
Its INHIBITION is 5.67%.

For CCN1Cc2c(C(=O)NC(C)C(C)C)ncn2-c2ccccc2S1(=O)=O (centres undefined), which INHIBITION is on record?
The INHIBITION was 29.9%.

Which INHIBITION does the source give for CCOC(=O)N1CCC(NC(C)c2ccccc2-n2cccn2)CC1 (centres undefined) here?
Its INHIBITION is 17.5%.

With Cn1ncnc1NCc1ccc(F)cc1 as the molecule, how does the INHIBITION read?
Its INHIBITION is -42.8%.

Which INHIBITION does the source give for c1ccc(-n2cc(CNCC3CCCN3c3cccnn3)nn2)cc1 (centres undefined) here?
The INHIBITION was 18.2%.

With Cc1cc(CN(C)CCC(O)c2ccccc2)nn1C (centres undefined) as the molecule, how does the INHIBITION read?
The INHIBITION was -3.3%.

CCc1cccc2cc(CNCCOC)c(=O)[nH]c12 was tested. Which INHIBITION did it give?
Its INHIBITION is 24.95%.

For COCCN1CCC(CN(CC2CCCO2)C(=O)C2CCOCC2)CC1 (centres undefined), which INHIBITION is on record?
Its INHIBITION is 29.9%.

With CCc1ccccc1NC(=O)c1cnn(C)c1C as the molecule, how does the INHIBITION read?
The INHIBITION was 21.5%.

With COc1cccc(CN(C)C(=O)CN2CCN(c3nccs3)CC2)c1 as the molecule, how does the INHIBITION read?
The INHIBITION was 60.4%.

Cc1ccc(CN(CC(=O)N2CCOC(C)C2)C2CC2)cc1 (centres undefined) was tested. Which INHIBITION did it give?
The INHIBITION was -59.4%.

How did the INHIBITION turn out when CNC(=O)NC(=O)CCSc1ccccc1C was run?
Its INHIBITION is 29.8%.

Which INHIBITION does the source give for Cc1ccsc1C(=O)N1CCCn2c(nc(CN(C)C)cc2=O)C1 here?
The INHIBITION was -10.3%.

With COCCN1CCO[C@@H]2CN(Cc3ccc(C)s3)C[C@@H]2C1 as the molecule, how does the INHIBITION read?
The INHIBITION was 24.6%.

With CC(OCC1CC1)C(=O)N1CCCN(Cc2cscn2)CC1 (centres undefined) as the molecule, how does the INHIBITION read?
The INHIBITION was 11.67%.

How did the INHIBITION turn out when Cn1ccnc1Sc1ccc(S(N)(=O)=O)cn1 was run?
Its INHIBITION is 7.92%.

How did the INHIBITION turn out when CCc1noc(C)c1C(=O)N1CCCC1c1c(C)nn(C)c1C (centres undefined) was run?
The INHIBITION was 31.8%.

How did the INHIBITION turn out when COc1ccc(CN(Cc2cncn2C)CC2CCCO2)c(OC)c1 (centres undefined) was run?
The INHIBITION was 50%.

Which INHIBITION does the source give for O=S(=O)(N[C@@H]1CCO[C@]2(CCN(CC3CCOCC3)C2)C1)C1CC1 here?
Its INHIBITION is 1.48%.

With Cc1cc2c(=O)n3c(nc2s1)CCN(Cc1cnc(C)n1C)CC3 as the molecule, how does the INHIBITION read?
The INHIBITION was 23.2%.

Cc1cccc(S(=O)(=O)NCC2CCN(c3cnccn3)CC2)c1 was tested. Which INHIBITION did it give?
The INHIBITION was -87.6%.

How did the INHIBITION turn out when Cc1nnc2n1CCN(C(=O)c1cc(Br)c(Cl)[nH]1)C2 was run?
The INHIBITION was 18.85%.

Cc1nc(C2CCCN2C(=O)CCCn2cccn2)no1 (centres undefined) was tested. Which INHIBITION did it give?
Its INHIBITION is -25.9%.

CCc1ncc2c(n1)CN(C(=O)CC(C)NC(C)=O)C2 (centres undefined) was tested. Which INHIBITION did it give?
Its INHIBITION is 51.2%.

With Cc1ncsc1CN1C[C@@H]2CCCO[C@@H]2[C@H](N(C)C(C)C)C1 as the molecule, how does the INHIBITION read?
Its INHIBITION is 50.7%.

With CC(C)NC(=O)c1cc(Br)c2c(c1)OCCO2 as the molecule, how does the INHIBITION read?
Its INHIBITION is -48.4%.
